hNpr1 antagonist: blocks ANP-stimulated signaling of human Npr1 receptor; P16066; HEK293 hNpr1 GloSensor cGMP, ANP-stimulated luminescence; Potency, µM (doses to about 46.3 µM), without a hit: at the highest dose activity change, negative = inhibition, usual class: inhibitors; 76,000 compounds, 1.6% hits; AID 1347048; calls by dose curve; also: nearly all actives have a fitted effect of over 60% in size
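Compound pre-incubated 30 min at room temperature on GloSensor-loaded HEK293 cells stably carrying hNpr1 and the pGS-40F cGMP biosensor. Stimulation uses hNppA at 0.1 nM final; luminescence is taken at baseline and 20 min post-agonist.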
FLuc inh: blocks purified firefly luciferase enzyme activity | 76,000 compounds, 2.5% hits | P08659 | Potency, µM (highest dose often 115 µM), most hits filed as inhibitors | purified P. pyralis luciferase, luminescence, biochemical; also: nearly all actives have a fitted effect of over 65% in size
Target sequence (P08659 whole entry, looked up): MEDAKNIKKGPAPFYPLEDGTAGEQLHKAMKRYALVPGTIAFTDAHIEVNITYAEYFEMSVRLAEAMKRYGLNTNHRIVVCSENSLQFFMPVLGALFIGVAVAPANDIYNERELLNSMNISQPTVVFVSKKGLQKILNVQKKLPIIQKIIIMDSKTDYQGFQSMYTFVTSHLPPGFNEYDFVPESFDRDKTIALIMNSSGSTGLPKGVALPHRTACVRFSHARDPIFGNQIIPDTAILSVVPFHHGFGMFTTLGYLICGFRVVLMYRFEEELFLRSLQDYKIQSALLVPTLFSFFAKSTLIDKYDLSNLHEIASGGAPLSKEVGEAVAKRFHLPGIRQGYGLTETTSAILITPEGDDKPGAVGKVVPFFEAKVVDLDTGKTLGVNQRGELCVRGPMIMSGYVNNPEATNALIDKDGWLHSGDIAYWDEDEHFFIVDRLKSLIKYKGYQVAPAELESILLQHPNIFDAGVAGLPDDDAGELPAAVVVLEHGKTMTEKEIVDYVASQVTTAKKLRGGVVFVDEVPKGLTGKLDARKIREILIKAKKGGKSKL
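Inhibitors were tested against purified firefly luciferase in a biochemical, low-substrate format (both substrates at 10uM) and luminescence measured with a CCD imager.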
HEK293 tox: kills HEK 293 cells | HEK 293 viability, ATP luminescence (CellTiter-Glo), 48-72 h | AID 1345083 | Potency, µM (doses to about 115 µM), for inactives: top-dose activity change, negative = cytotoxicity, actives largely listed as inhibitors | 94,000 compounds, 6.6% hits; also: nearly all actives have a fitted effect of over 60% in size
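Pintool-delivered compounds were incubated with HEK 293 cells (250 cells/well) at 37 degree Celsius for 48 or 72 hr. ATP-dependent luminescence (CellTiter-Glo) then reported remaining viable cells.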
3T3 cytotox: NIH 3T3 cell cytotoxicity; NIH 3T3 viability, CellTiter-Glo ATP luminescence, 48-72 h; Potency, µM (doses to about 96.7 µM), inactives show at the highest dose activity change, negative = cytotoxicity, actives largely listed as inhibitors; 94,000 compounds, 4.3% hits; AID 1345082; also: nearly all actives have a fitted effect of over 55% in size
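Cells were seeded at 400 per well, treated with pin-transferred compound, and kept 48 or 72 hr at 37 °C before CellTiter-Glo addition and luminescence imaging of cellular ATP.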
GPT2 inhibitor: inhibitors of human GPT2 alanine aminotransferase | AID 1671188 | Potency, µM (top dose mostly 57.7 µM), without a hit: at the highest dose activity change, negative = inhibition, usual class: inhibitors | Q8TD30 | Recombinant GPT2, coupled pyruvate oxidase/HRP Amplex Red fluorescence | 100,000 compounds, 0.25% hits; also: nearly all actives have a fitted effect of over 60% in size
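Fluorescence read-out: pyruvate from GPT2 turnover coupled to pyruvate oxidase, HRP and Amplex Red (0.2mM ThPP, 0.2U/mL PO and HRP, 50uM Amplex final). Substrates 250uM a-KG, 2mM L-alanine; enzyme 10ng/uL; 30 min RT.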
* marks the source's active call; other numbers are inactive results; i = inactive; u = inconclusive; x = no result shown; [ ] = another dose, or the depositor's remark. The list is not random: actives were taken first. Their share in the collection is about 10%. Unless noted, calls follow the shape of the dose curve; as a rule, active = well fitted curve in the direction sought with a large enough effect; inconclusive = small, poorly fitted or top-dose-only effect, or another doubt; inactive = no such curve, though single readings can be large; an effect the other way counts as inactive or inconclusive. % is scaled to controls: 0 for no effect and ±100 for the full control effect; potency is read from the fitted curve at half-maximal effect.

SMILES	hNpr1 antagonist	FLuc inh	HEK293 tox	3T3 cytotox	GPT2 inhibitor
COC(=O)NC1CCN(c2nccc(Nc3ccc(OC)cc3)n2)CC1	x	x	u	-33.0%	i
CN(C)c1ccc(CN2CCCC3(C2)C(=NC2CCCC2)NC(=O)N3c2cc(F)cc(F)c2)cc1 (stereo not drawn)	x	x	-25.1%	-29.6%	-21.5%
CN(Cc1ccccc1)C(=O)C[C@@H]1CCNC[C@@H]1Cc1cc(CC2CCCCC2)on1	u	i	28.2µM*	44.7µM*	-2.4%[88.5 µM]
Cc1noc2c(NC3CCN(C)CC3)cc(-c3ccccc3)nc12	0.6%[70.6 µM]	i	100µM*	u	-12.9%[88.5 µM]
CN(C)c1ccc(-c2ccnc(N[C@H]3CO[C@H]4[C@@H]3OC[C@H]4OC(=O)Nc3cccc(C#N)c3)n2)cc1	u	i	14.1µM*	u	i
O=C(Nc1cccc(C(F)(F)F)c1)N[C@H]1CO[C@H]2[C@@H]1OC[C@@H]2Nc1nccc(C2CCCC2)n1	-6.2%	i	u	79.4µM*	i
COc1ccc(NC(=O)N2CCCCC2c2nc(-c3cnccn3)n[nH]2)cc1 (stereo not drawn)	6.4%	i	-10.0%	-6.8%	i
Nc1cc(C(=O)N2CCc3onc(-c4ccc(-c5ccccc5)cc4)c3C2)[nH]n1	12.6µM*	u	17.8µM*	u	i
N#Cc1cccc(-c2ccnc(N[C@H]3CO[C@H]4[C@@H]3OC[C@H]4OC(=O)Nc3cccc4ccccc34)n2)c1	-29.0%	i	22.4µM*	u	u
O[C@H]1CC[C@@H](Cc2cc(-c3ccccn3)on2)O[C@@H]1CN(Cc1ccccc1)Cc1ccccc1	-6.4%	i	u	u	-9.7%
Cc1ccc(C(=O)N2CCC(n3cc(-c4nc(-c5ccccc5)no4)nn3)C2)s1 (stereo not drawn)	u	i	u	-12.6%	i
Cn1cnc2ccc(-c3cccc(C(F)(F)F)c3)nc2c1=O	-9.7%[70.6 µM]	i	u	u	i
CC(C)CN1CCN(C2CCOC3(CCN(C(=O)C4CCOCC4)CC3)C2)CC1 (stereo not drawn)	x	x	0.2%	-17.3%	-0.6%
COc1cccc(-c2cc(-c3c(C)noc3C)c3cncn3c2)c1OC	0.2%[70.6 µM]	i	79.4µM*	u	i
O=C1c2cnc(-c3ccc(O)c(F)c3)nc2OCCN1c1ccccc1	-25.1%[70.6 µM]	u	44.7µM*	8.91µM*	4.0%[88.5 µM]
C#CCNC(=O)C1CCCN1Cc1ccc(-c2cc(C)cc(C)c2)cc1 (stereo not drawn)	x	x	44.7µM*	u	-3.5%
O=C(Nc1ncc(-c2cccc(F)c2)c2c1OCC2)c1ccc(Cl)cc1	-4.5%[70.6 µM]	i	100µM*	u	i
Cc1ccc(-c2cccc(CN3CCCC3C(=O)NCc3cccs3)c2)cc1Cl (stereo not drawn)	x	x	35.5µM*	15.8µM*	x
Cc1nc(CN2Cc3nc(-c4ccc5c(c4)OCO5)ccc3OCC2=O)cs1	-0.4%[70.6 µM]	i	u	u	-17.4%[88.5 µM]
O=C(C#Cc1ccccc1)NC1CCCc2c1cnn2-c1ccc(F)cc1F (stereo not drawn)	u	i	u	u	-29.8%
OCC1CN(Cc2ccccc2)CC12CCN(Cc1ccncc1)CC2 (stereo not drawn)	-6.2%	i	u	u	-14.5%
CCOC(=O)C1(Cc2ccc(OC)cc2)CCN(C(=O)c2cccc(Cl)c2)CC1	-12.5%	u	u	u	-9.8%
CN1CCN(c2cc(=O)c3ccnc(-c4ccc(Cl)cc4)c3o2)CC1	-12.8%[70.6 µM]	i	-6.4%[172 µM]	u	-13.0%[88.5 µM]
COc1ncccc1-c1nc2cc(C(=O)Nc3cccc(Cl)c3)ccc2o1	x	x	12.6µM*	-32.0%	3.7%
CCCc1noc(-c2cn(C3CCN(C(=O)c4cc(F)cc(F)c4)CC3)nn2)n1	-6.0%	i	u	-24.6%	i
SMILES	hNpr1 antagonist	FLuc inh	HEK293 tox	3T3 cytotox	GPT2 inhibitor
COc1cccc(N2C(=O)NC(=NC3CCCCC3)C23CCCN(CC2CCCCC2)C3)c1 (stereo not drawn)	x	x	31.6µM*	28.2µM*	i
Cc1cn2nc(C(=O)N3CCC(NC(=O)Cc4c[nH]c5ccccc45)CC3)cc2c(=O)[nH]1	0.7%	i	2.8%	i	-18.1%
O=C1c2c(nc(COc3cc(F)cc(F)c3)n2Cc2ccccc2)NCCN1Cc1ccccc1	-30.0%	i	25.1µM*	25.1µM*	-0.8%
CCc1nn(-c2ccccc2)c(Oc2cccc(C)c2)c1CCC(=O)N1CCOCC1	-22.3%	i	39.8µM*	u	4.6%
COc1ccc(N2CCN(C(=O)CN3C(=O)NC4(CCCCC4)C3=O)CC2)cc1	17.9%	i	2.1%	-9.5%	u
CCOc1ccccc1C(=O)N1CCCC2(C1)NC(=O)N(Cc1ccc(Cl)cc1)C2=O (stereo not drawn)	-22.7%	i	79.4µM*	u	4.2%
O=C(CN1CCOc2c(O)cc(-c3csc4ccccc34)cc2C1)N1CCOCC1	-3.0%	i	u	u	i
Cc1ccc(NC(=O)COc2ccc(-c3nnc4n3CCCC4)cc2)cc1F	-7.2%	i	-7.1%	u	3.3%
O=C(c1nnc(CN2CCC(F)(F)CC2)n1-c1cccnc1)N1CCC[C@@H]1C(c1ccccc1)c1ccccc1	-6.5%	i	-24.2%	25.1µM*	-28.4%
Cc1ccccc1CCN1CCCC(CN(C)C(=O)c2cc3ccccc3[nH]2)C1 (stereo not drawn)	u	i	22.4µM*	u	4.8%
N#Cc1cccc(CN2CCc3ncc(C(=O)NCCOc4ccccc4)n3CC2)c1	u	i	28.2µM*	28.2µM*	-7.6%[88.5 µM]
CCc1nc2c(c(-c3ccc(Cl)cc3)n1)CN(C(=O)CCl)CC2	-15.6%	i	u	22.4µM*	i
CCOC(=O)[C@H]1C[C@]2(CCCCN(CCOC)C2=O)N(C(C)=O)[C@H]1c1ccco1	x	x	31.6µM*	u	x
CC1=C[C@@H](CN(C)CCC#N)[C@H](C(C)C)C[C@H]1Cc1nnc(-c2ccc(C)cc2)o1	u	i	50.1µM*	u	-5.8%[88.5 µM]
COc1ccc(OC)c(CN2CCNc3cc(-c4ccnc(C)c4)ncc3C2)c1	4.3%[70.6 µM]	u	100µM*	u	-7.7%[88.5 µM]
CCCCN1CCN(c2nc(-c3ccccc3)nc3c2CCNC3)CC1=O	-0.9%	i	79.4µM*	u	-1.6%
CCC(=O)Nc1ccc(-c2c(-c3cc(OC)cc(OC)c3)nn(-c3ccc(C)cc3)c2OC(C)=O)cc1	-20.6%	i	u	-22.1%	6.31µM*
COc1ccccc1-c1ncc2c(n1)OCCN(c1cccc(C(F)(F)F)c1)C2=O	-5.0%[70.6 µM]	i	u	u	u

Screening data (PubChem BioAssay)
